Laboratory results: the supplement of paper PMC8728848
The sample as a whole holds a higher share of the strongest signals than the screen did.

What was measured:
Assay in all cases: glycan array binding signal (z-score within array); higher = stronger binding
Details in all cases: glycan notation: IUPAC condensed, linker removed
[1] = biological target: Fuc(a1-2)Gal(b1-4)GlcNAc(b1-3)Gal(b1-4)GlcNAc
Procedure, shortened: (§1)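 From the Consortium for Functional Glycomics database, 3228 arrays were curated, keeping only those whose protein sequence was available. Binding is given as a within-array Z-score averaged across arrays sharing a protein sequence and across linkers. Negative Z-scores can be read as non-binding.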

[2] = biological target: Fuc(a1-2)Gal(b1-4)GlcNAc(b1-3)[Fuc(a1-2)Gal(b1-4)GlcNAc(b1-6)]GalNAc
Procedure, shortened: as §1

[3] = biological target: Fuc(a1-2)Gal(b1-4)[Fuc(a1-3)]GlcNAc(b1-2)Man(a1-3)[Fuc(a1-2)Gal(b1-4)[Fuc(a1-3)]GlcNAc(b1-2)Man(a1-6)]Man(b1-4)GlcNAc(b1-4)GlcNAc
Procedure, shortened: as §1

[4] = biological target: Fuc(a1-2)Gal(b1-4)[Fuc(a1-3)]GlcNAc(b1-2)[Fuc(a1-2)Gal(b1-4)[Fuc(a1-3)]GlcNAc(b1-4)]Man(a1-3)[Fuc(a1-2)Gal(b1-4)[Fuc(a1-3)]GlcNAc(b1-2)Man(a1-6)]Man(b1-4)GlcNAc(b1-4)GlcNAc
Procedure, shortened: as §1

[5] = biological target: Fuc(a1-2)Gal(b1-4)[Fuc(a1-3)]GlcNAc(b1-3)Gal(b1-4)[Fuc(a1-3)]GlcNAc(b1-3)Gal(b1-4)[Fuc(a1-3)]GlcNAc
Procedure, shortened: as §1

[6] = biological target: Fuc(a1-2)Gal(b1-4)[Fuc(a1-3)]GlcNAc(b1-3)GalNAc
Procedure, shortened: as §1

[7] = biological target: Fuc(a1-2)[Gal(a1-3)]Gal(b1-4)[Fuc(a1-3)]Glc
Procedure, shortened: as §1

[8] = biological target: Fuc(a1-2)[Gal(a1-4)]Gal(b1-4)GlcNAc
Procedure, shortened: as §1

[9] = biological target: Fuc(a1-2)[GalNAc(a1-3)]Gal
Procedure, shortened: as §1

[10] = biological target: Fuc(a1-2)[GalNAc(a1-3)]Gal(b1-4)Glc
Procedure, shortened: as §1

[11] = biological target: Fuc(a1-2)[GalNAc(a1-3)]Gal(b1-4)[Fuc(a1-3)]GlcNAc
Procedure, shortened: as §1

[12] = biological target: Fuc(a1-3)[Gal3S(b1-4)]GlcNAc6S
Procedure, shortened: as §1

[13] = biological target: Gal(a1-3)Gal(b1-4)Glc
Procedure, shortened: as §1

[14] = biological target: Gal(a1-4)Gal(b1-4)GlcNAc(b1-3)Gal(b1-4)Glc
Procedure, shortened: as §1

[15] = biological target: Gal(b1-3)GalNAc(a1-3)[Fuc(a1-2)]Gal(b1-4)Glc
Procedure, shortened: as §1

[16] = biological target: Gal(b1-3)GlcNAc(b1-2)Man(a1-3)[GlcNAc(b1-4)][Gal(b1-3)GlcNAc(b1-2)Man(a1-6)]Man(b1-4)GlcNAc(b1-4)GlcNAc
Procedure, shortened: as §1

[17] = biological target: Gal(b1-4)GalNAc(b1-3)[Fuc(a1-2)]Gal(b1-4)GlcNAc
Procedure, shortened: as §1

[18] = biological target: Gal(b1-4)GlcNAc(b1-2)Man(a1-3)Man(b1-4)GlcNAc(b1-4)GlcNAc
Procedure, shortened: as §1

[19] = biological target: Gal(b1-4)GlcNAc6P
Procedure, shortened: as §1

[20] = biological target: Gal(b1-6)Gal
Procedure, shortened: as §1

[21] = biological target: Gal3S(b1-4)Glc
Procedure, shortened: as §1

[22] = biological target: Gal3S(b1-4)[Fuc(a1-3)]Glc6S
Procedure, shortened: as §1

[23] = biological target: Gal6S(b1-4)GlcNAc6S
Procedure, shortened: as §1

[24] = biological target: GalNAc(b1-4)Gal(b1-4)Glc
Procedure, shortened: as §1

[25] = biological target: GalNAc6S(b1-4)GlcNAc
Procedure, shortened: as §1

[26] = biological target: GlcNAc(a1-4)Gal(b1-4)GlcNAc(b1-3)Gal(b1-4)[Fuc(a1-3)]GlcNAc(b1-3)Gal(b1-4)[Fuc(a1-3)]GlcNAc
Procedure, shortened: as §1

[27] = biological target: GlcNAc(b1-3)[GlcNAc(b1-4)][GlcNAc(b1-6)]GlcNAc
Procedure, shortened: as §1

[28] = biological target: Man(a1-2)Man(a1-2)Man(a1-6)[Man(a1-3)]Man
Procedure, shortened: as §1

[29] = biological target: Neu5Ac(a2-3)Gal(b1-3)GlcNAc(b1-3)Gal(b1-3)GlcNAc
Procedure, shortened: as §1

[30] = biological target: Neu5Ac(a2-3)Gal(b1-3)GlcNAc6S
Procedure, shortened: as §1

[31] = biological target: Neu5Ac(a2-3)Gal(b1-3)[Neu5Ac(a2-6)]GlcNAc(b1-3)[Fuc(a1-3)[Gal(b1-4)]GlcNAc(b1-6)]Gal(b1-4)Glc
Procedure, shortened: as §1

[32] = biological target: Neu5Ac(a2-3)Gal(b1-4)GlcNAc(b1-2)Man
Procedure, shortened: as §1

[33] = biological target: Neu5Ac(a2-3)Gal(b1-4)[Fuc(a1-3)]GlcNAc(b1-3)Gal(b1-4)[Fuc(a1-3)]GlcNAc(b1-3)Gal(b1-4)[Fuc(a1-3)]GlcNAc
Procedure, shortened: as §1

[34] = biological target: Neu5Ac(a2-3)Gal(b1-4)[Fuc(a1-3)]GlcNAc(b1-3)GalNAc
Procedure, shortened: as §1

[35] = biological target: Neu5Ac(a2-6)Gal(b1-4)GlcNAc(b1-3)Gal(b1-4)GlcNAc(b1-3)Gal(b1-4)GlcNAc
Procedure, shortened: as §1

[36] = biological target: Neu5Ac(a2-6)Gal(b1-4)GlcNAc(b1-6)GalNAc
Procedure, shortened: as §1

[37] = biological target: Neu5Ac(a2-8)Neu5Ac(a2-3)Gal(b1-3)GalNAc(b1-4)[Neu5Ac(a2-8)Neu5Ac(a2-3)]Gal(b1-4)Glc
Procedure, shortened: as §1

[38] = biological target: Neu5Ac(b2-6)GalNAc
Procedure, shortened: as §1

[39] = biological target: Neu5Ac9Ac(a2-3)Gal(b1-3)GlcNAc
Procedure, shortened: as §1

B1: OrfX (Escherichia coli), Q9X4B6_ECOLX (protein)
chain: MIKIARIAVTLGLLSSLGAQAYAAGLVVNDNDLRNDLAWLSDRGVIHLSLSTWPLSQEEIARALKKAKPSYSSEQVVLARINQRLSALKADFRVTGYTSTDQPGTPQGFGQTQPADNSLGLAFNNSGEWWDVHLQGNVEGGERISNGSRFNANGAYGAVKFWNQWLSFGQVPQWWGPGYEGSLIRGDAMRPMTGFLMQRAEQAAPETWWLRWVGPWQYQISASQMNQYTAVPHAKIIGGRFTFTPFQSLELGASRIMQWGGEGRPQSFSSFWDGFTGHDNTGTDNEPGNQLAGFDFKFKLEPTLGWPVSFYGQMVGEDESGYLPSANMFLGGVEGHHGWGKDTVNWYVEAHDTRTNMSRTNYSYTHHIYKDGYYQQGYPLGDAMGGDGQLIAGKVELITEDNQRWSTRLVYAKVNPENQSINKAFPHADTLKGLQLGWSGDVYQSVRLNTSLWYTNANNSDSDDVGASAGIEIPFSL
For B1, the “glycan array binding signal (z-score)” value [1] was -0.191, the “glycan array binding signal (z-score)” value [2] was 0.429 and the “glycan array binding signal (z-score)” value [3] was 0.202. The “glycan array binding signal (z-score)” value [4] was -0.108, the “glycan array binding signal (z-score)” value [5] was -0.02 and the “glycan array binding signal (z-score)” value [6] was 4.3. The “glycan array binding signal (z-score)” value [7] was -0.132, the “glycan array binding signal (z-score)” value [8] was -0.32 and the “glycan array binding signal (z-score)” value [9] was -0.116. For the same binder, the “glycan array binding signal (z-score)” value [10] was -0.196, the “glycan array binding signal (z-score)” value [11] was 0.042 and the “glycan array binding signal (z-score)” value [12] was 2.97. For the same binder, the “glycan array binding signal (z-score)” value [13] was -0.261, the “glycan array binding signal (z-score)” value [14] was -0.181 and the “glycan array binding signal (z-score)” value [15] was -0.182. For the same binder, the “glycan array binding signal (z-score)” value [16] was 0.214, the “glycan array binding signal (z-score)” value [17] was -0.145 and the “glycan array binding signal (z-score)” value [18] was -0.266. The “glycan array binding signal (z-score)” value [19] was 0.611, the “glycan array binding signal (z-score)” value [20] was 0.048 and the “glycan array binding signal (z-score)” value [21] was 0.076. For the same binder, the “glycan array binding signal (z-score)” value [22] was 2.79, the “glycan array binding signal (z-score)” value [23] was 2.74 and the “glycan array binding signal (z-score)” value [24] was 0.667. The “glycan array binding signal (z-score)” value [25] was -0.318, the “glycan array binding signal (z-score)” value [26] was 10.6 and the “glycan array binding signal (z-score)” value [27] was 11.2. For the same binder, the “glycan array binding signal (z-score)” value [28] was -0.231, the “glycan array binding signal (z-score)” value [29] was -0.096 and the “glycan array binding signal (z-score)” value [30] was -0.301. For the same binder, the “glycan array binding signal (z-score)” value [31] was -0.357, the “glycan array binding signal (z-score)” value [32] was 7.89 and the “glycan array binding signal (z-score)” value [33] was -0.34. For the same binder, the “glycan array binding signal (z-score)” value [34] was 7.1, the “glycan array binding signal (z-score)” value [35] was -0.288 and the “glycan array binding signal (z-score)” value [36] was 3.4. For the same binder, the “glycan array binding signal (z-score)” value [37] was -0.409, the “glycan array binding signal (z-score)” value [38] was -0.166 and the “glycan array binding signal (z-score)” value [39] was -0.162.
